In the library only some 6.5% were active in any assay of this set; here they are far more common.
Marburg entry inh: qHTS for inhibitors of binding or entry into cells for Marburg Virus; Marburg virus pseudotyped entry inhibition, cell reporter; Potency, µM (highest dose often 37.8 µM), for the others: top-dose activity change, negative = inhibition, hits mostly inhibitors; 1.8% of 300,000 active; calls by dose curve; tested in HEK293 cells; also: potency is read from the fitted curve at half-maximal effect
HCMV antiviral: qHTS Assay for inhibitors of the human cytomegalovirus (HCMV); HFF cells, HCMV-luciferase reporter, 72 h; active compounds read low; activity change, negative = inhibition, % at 57.5 µM; 4.5% of 410,000 active; AID 1259415, 2018; in the data active = activity change below about -60%; inconclusive = no clear call, values can overlap the other calls; inactive = above about -39%
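Inhibition of viral replication was scored as loss of reporter luminescence in HFFs infected with HCMV-luciferase (MOI 1 PFU/cell) for 72 h; compounds tested at 2 doses, normalized to buffer and Salinomycin controls.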
VACV mCherry inh: qHTS for Stage-Specific Inhibitors of Vaccinia Orthopoxvirus: mCherry Reporter Primary qHTS; 0.63% of 310,000 active; Vaccinia virus mCherry reporter infection, fluorescence; Potency, µM (top dose mostly 36.5 µM), for inactives: at the highest dose activity change, negative = inhibition, most hits filed as inhibitors; calls by dose curve; tested in A549 cells; also: potency is read from the fitted curve at half-maximal effect; nearly all actives have a fitted effect of over 35% in size
Vaccinia Venus: qHTS for Stage-Specific Inhibitors of Vaccinia Orthopoxvirus: Venus Reporter Primary qHTS; AID 720580, 2013; Vaccinia virus Venus reporter expression, fluorescence; 0.46% of 330,000 active; Potency, µM (doses to about 36.5 µM), without a hit: top-dose activity change, negative = inhibition, actives largely listed as inhibitors; calls by dose curve; tested in A549 cells; also: potency is read from the fitted curve at half-maximal effect; nearly all actives have a fitted effect of over 30% in size
Lassa entry inh: qHTS for Inhibitors of binding or entry into cells for Lassa Virus | Potency, µM (top dose mostly 37.9 µM), inactives show top-dose activity change, negative = inhibition, actives largely listed as inhibitors | Lassa virus pseudotype entry inhibition, cell reporter | AID 540256, 2011 | 1.2% of 300,000 active; calls by dose curve; tested in HEK293 cells; also: potency is read from the fitted curve at half-maximal effect; nearly all actives have a fitted effect of over 50% in size
FMDV antiviral: High Throughput Screening for Foot and Mouth Disease Virus Antivirals. FMDV antiviral cell-based qHTS. Potency, µM (top dose mostly 57.9 µM), for the others: at the top dose activity change, negative = inhibition, most hits filed as inhibitors. AID 1159524, 2015. 1.2% of 410,000 active; calls by dose curve; tested in HEK293T cells; also: read-out not given here; potency is read from the fitted curve at half-maximal effect; nearly all actives have a fitted effect of over 45% in size
The depositor's hits bear a star; i = inactive; ? = inconclusive; nt = no result given; [ ] = another dose, or the depositor's remark. % is scaled to controls: 0 for no effect and ±100 for the full control effect.

SMILES	Marburg entry inh	HCMV antiviral	VACV mCherry inh	Vaccinia Venus	Lassa entry inh	FMDV antiviral
O=C(NCCSc1ccccc1)c1ccc(Br)cc1	?	5	-13%	-14%	13µM*	-11%
Cc1cc(C(=O)Nc2ccc(Cl)cc2)c(C)n1-c1ccccc1	1.1µM*	-93*	-13%	-15%	?	?
C=C(CCN1C=C(C(=O)OCC)C(c2ccccc2)NC1=O)c1ccc(Cl)cc1 (stereo not given)	14%[14.2 µM]	nt	nt	nt	nt	nt
O=c1[nH]c(C2CCN(S(=O)(=O)c3ccc4c(c3)OCCO4)CC2)nc2c1nnn2Cc1c(F)cccc1Cl	16%[46.1 µM]	-75*	?	-21%	6%[46.1 µM]	0%
Cc1cc(S(=O)(=O)N(Cc2cccs2)Cc2ccccc2F)ccc1-n1cnnn1	?	-64*	i	-7%	?	30%
O=C(NCC1CCCCC1)c1ccc([N+](=O)[O-])cc1	nt	10	nt	nt	nt	6%
CC(C)C[C@H]1COc2cccc(N3CCOCC3)c2S(=O)(=O)N1	nt	-16	nt	nt	nt	nt
O=C(c1ccccc1)c1cc([N+](=O)[O-])ccc1N1CCOCC1	?	?	?	?	-21%	-24%
Cc1ccc(C(=O)OCC(=O)NCCN2C(=O)CSC2=O)cc1[N+](=O)[O-]	nt	-3	nt	nt	nt	-11%
COc1ccc(N2CCN(C(c3ccccc3)c3sc4nc(-c5ccco5)nn4c3O)CC2)cc1 (stereo not given)	nt	85	-16%	-12%	5%[46.1 µM]	14%
CCCCCCCOC(=O)C1=C(C)Nc2ncnn2C1c1cccs1 (stereo not given)	?	-17	-7%	-9%	13µM*	?
Cc1ccc(-c2cc(C(F)(F)F)n3nc(C(=O)Nc4ccc(Cl)c(C(F)(F)F)c4)cc3n2)cc1	7%[46.1 µM]	13	8%	7%	5%[46.1 µM]	-14%
O=S(=O)(Nc1ccc(N2CCCCC2)cc1)c1ccc(F)cc1	nt	-61*	nt	nt	nt	-9%
Cc1ccnc(NC(=O)c2cccc(S(=O)(=O)N3CCCC3)c2)c1	nt	33	nt	nt	nt	42%
N#Cc1c(C(F)(F)F)cc(-c2cccs2)nc1SCC(=O)Nc1cccc(Br)c1	-20%[46.1 µM]	-70*	?	?	1%[46.1 µM]	0%
Cc1ccc(S(=O)(=O)N(C)C)cc1NC(=S)Nc1ccc2cn[nH]c2c1	-5%[46.1 µM]	-67*	-23%	-6%	14%	-8%
CC(C)(C)c1csc(NC(=O)c2ccccc2O)n1	11µM*	-94*	?	?	?	?
Cc1ccc(C(=O)N2CCN(c3ccc(F)cc3)CC2)cc1S(=O)(=O)N1CCCCC1	?	-84*	?	-16%	?	?
COc1cc(C)c(CN2CCC3(CCC(CNC(=O)c4ccnn4C)O3)CC2)cc1C (stereo not given)	nt	nt	i	-14%	nt	2%
CCOc1ccc(NC(=O)CSC2=Nc3ccccc3C3=NC(CCC(=O)NCc4cccs4)C(=O)N23)cc1 (stereo not given)	nt	0	-14%	-9%	-22%[46.1 µM]	0%
CCCCC(=O)NC(c1ccc(N(CC)CC)cc1)c1ccc2cccnc2c1O (stereo not given)	?	-96*	?	?	?	-2%
CCOc1ccc(/C=C2\CCC(C3CCCC3)C2=O)cc1OC (stereo not given)	nt	6	nt	nt	nt	68%
CCN(CC)S(=O)(=O)c1cccc(C(=O)N/N=C/c2cccc(O)c2O)c1	?	-24	10µM*	?	13µM*	-5%
CCc1cc(C(=O)Cc2ccc(F)cc2)c(O)cc1O	?	-77*	-12%	?	?	0%
CC(C)(C)n1nc(C2CC2)c(Br)c1NC(=O)c1ccccc1Cl	nt	-20	nt	nt	nt	nt
C#C[C@]1(O)CC[C@H]2[C@@H]3CCC4=Cc5nc6nc7ccccc7n6cc5C[C@]4(C)[C@H]3CC[C@@]21C	nt	-30	i	-6%	nt	14µM*

High-throughput results (PubChem)
